In PubChem BioAssay (Tox21):
Records with an inconclusive call do not appear. Where a call stands in place of a potency, no number is given. Activity calls are given as the source filed them. Calls follow the shape of the dose curve; as a rule, active = well fitted cell-killing curve with a large enough effect in the repeat runs; inconclusive = weak or mixed curves, or effect the other way; inactive = flat fitted curve, though single readings scatter.

experiment: qHTS assay to identify small molecule antagonists of the constitutive androstane receptor (CAR) signaling pathway - cell viability counter screen (AID 1224837); conditions: HepG2-CYP2B6-hCAR viability, CellTiter-Fluor, 23 h, co-treated with 50 nM CITCO; series mostly up to 92.4 µM; also: nearly all actives have a fitted effect of over 45% in size
Method in brief: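 HepG2-CYP2B6-hCAR cells, 2500/well, 4 hr pre-incubation; compound titration, 15 conc.; CITCO 50 nM final; 23 hr, 37 C/5% CO2; CellTiter-Fluor, fluorescence intensity.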

| SMILES | Potency |
| --- | --- |
| COP(=S)(OC)SCN1C(=O)c2ccccc2C1=O | inactive |
| Oc1ccc(Cl)cc1 | inactive |
| Cc1ccccc1N | inactive |
| C=C(C)C(=O)OCC(CC)CCCC (stereo unspecified) | inactive |
| COP(=S)(OC)Oc1ccc(SC)c(C)c1 | inactive |
| Cc1cccc(N)c1 | inactive |
| CCOP(=S)(OCC)Oc1cc(C)nc(C(C)C)n1 | inactive |
| Sc1ccccc1 | inactive |
| Nc1ccc([As](=O)(O)O)cc1 | inactive |
| c1ccc2c(c1)CCCC2 | inactive |
| O=C(O)C(Br)Br | inactive |
| C=CC(=O)OCC(CC)CCCC (stereo unspecified) | inactive |
| CC12CC1(C)C(=O)N(c1cc(Cl)cc(Cl)c1)C2=O (stereo unspecified) | inactive |
| Nc1cccc(Cl)c1 | inactive |
| Cc1cccc(C)c1N | inactive |
| NNc1ccccc1 | inactive |

| SMILES | Potency |
| --- | --- |
| CCCOC(=O)c1ccccc1C(=O)OCCC | inactive |
| OCc1ccco1 | inactive |
| O=C(O)CCCc1ccc(N(CCCl)CCCl)cc1 | inactive |
| CC(=O)C1CCOC1=O (stereo unspecified) | inactive |
| CC(=O)/C=C/c1ccccc1 | inactive |
| CC(C)CCCCCCOC(=O)c1ccccc1C(=O)OCCCCCCC(C)C | inactive |
| O=C(O)C1C(C(=O)O)C2(Cl)C(Cl)=C(Cl)C1(Cl)C2(Cl)Cl (stereo unspecified) | inactive |
| CC(C)(C)C(=O)CCl | inactive |
| C[C@]12CC[C@H](O)CC1=CC[C@@H]1[C@@H]2CC[C@]2(C)C(=O)CC[C@@H]12 | inactive |
| O=C(O)COc1ccccc1 | inactive |
| O=[N+]([O-])c1cc([As](=O)(O)O)ccc1O | inactive |
| O=C(O)c1cc(Oc2ccc(C(F)(F)F)cc2Cl)ccc1[N+](=O)[O-] | inactive |
| CCNc1nc(Cl)nc(NC(C)C)n1 | inactive |
| O=S(=O)(O)OOS(=O)(=O)O | inactive |
| O=[N+]([O-])c1ccc(Cl)cc1 | inactive |
